Compound activity: PubChem BioAssay, Paczesny and Yang Labs, IUPUI and University of Michigan
Only a selection was taken, and hits are over-represented in it overall.
ST2 inh: blocks human ST2 binding to IL-33; AlphaLISA ST2-Fc/biotin-IL-33 interaction, 1 h; inhibition, % for hits at 17 µM; 78,000 compounds, 2.3% hits; in the data active means inhibition above about 30%
Target sequence (Q01638 whole entry, looked up): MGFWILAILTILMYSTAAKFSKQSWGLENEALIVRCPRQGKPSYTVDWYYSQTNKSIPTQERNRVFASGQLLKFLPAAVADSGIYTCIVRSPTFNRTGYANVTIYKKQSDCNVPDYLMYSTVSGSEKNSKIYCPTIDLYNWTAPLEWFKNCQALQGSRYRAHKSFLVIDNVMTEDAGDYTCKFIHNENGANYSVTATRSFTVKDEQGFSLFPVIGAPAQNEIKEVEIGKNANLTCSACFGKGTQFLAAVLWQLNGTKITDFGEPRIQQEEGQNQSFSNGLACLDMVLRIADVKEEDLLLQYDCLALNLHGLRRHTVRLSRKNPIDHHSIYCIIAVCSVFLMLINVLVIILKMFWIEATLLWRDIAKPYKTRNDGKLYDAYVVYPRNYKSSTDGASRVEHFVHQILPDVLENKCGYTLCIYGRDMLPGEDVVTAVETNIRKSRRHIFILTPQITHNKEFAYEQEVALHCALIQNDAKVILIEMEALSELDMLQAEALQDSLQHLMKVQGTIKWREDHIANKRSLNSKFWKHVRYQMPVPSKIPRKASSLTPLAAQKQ
Large screens that a line does not name were inactive.

CCC(C)OC(=O)C1=C(C)NC2=C(C(=O)C(C(=O)OC)C(C)C2)C1c1ccc(C)s1 (stereo not drawn)	none
O=[N+]([O-])c1ccc(NC(c2ccccn2)c2ccc3cccnc3c2O)cc1 (stereo not drawn)	ST2 inh 31.0%
COc1ccc(N=c2scc(-c3ccc4c(c3)OCCO4)n2CCO)cc1	ST2 inh 32.0%
O=C1c2ccc(Oc3cccc([N+](=O)[O-])c3)cc2C(=O)N1c1c[nH]c(=O)[nH]c1=O	ST2 inh 31%
Cc1ccc(Cl)cc1N1C(=O)C2C3CCC(C3)C2C1=O (stereo not drawn)	none
Cc1cc(N2CCN(C)CC2)nc2ccc(NC(=O)CCC(=O)NC(C)C)cc12	none
CC(=O)c1ccc(OC(=O)N2CCCCC2)cc1	none
O=C(CN1C(=O)c2ccccc2C1=O)Nc1nc(-c2ccncc2)cs1	ST2 inh 36%
COc1ccc(NC(=O)Nc2cccc(F)c2)cc1	none
Cc1ccccc1OCc1nc(C#N)c(N2CCCC2)o1	ST2 inh 71%
COc1ccc(C)cc1NS(=O)(=O)c1ccc(OC)c(OC)c1	none
O=C(Nc1c(C(=O)Nc2ccc(F)cc2)oc2ccccc12)c1cccs1	none
COc1ccc(-c2ccnc(N[C@H]3CO[C@H]4[C@@H]3OC[C@@H]4NC(=S)NCC(C)C)n2)cc1	none
COc1ccc(C2C(C(N)=O)=C(C)Nc3ncnn32)cc1OC (stereo not drawn)	none
CC(C)(C)CC(=O)N[C@@H]1C=C(C(=O)NCCC(N)=O)C[C@@H](O)[C@@H]1O	ST2 inh 83%
CCCCOc1ccc(/C=c2\sc3nc(=O)c(C)nn3c2=O)cc1	none
CC(=O)c1ccc(NC(=O)C(Cc2ccccc2)N2C(=O)c3ccccc3C2=O)cc1 (stereo not drawn)	none
CCC1=C(c2ccc(OC)cc2)S(=O)(=O)N(CC(=O)Nc2ccc(Br)cc2)C1=O	none
COc1ccccc1-c1cccc(C(=O)NCCN2CCOC2=O)c1	ST2 inh 31%
COc1cc(C2Oc3nc(SC)nnc3-c3ccccc3N2C(C)=O)cc(OC)c1OC (stereo not drawn)	none
COc1cc(CN(C)Cc2nc3ccccc3n2C)cc(F)c1O	none
CN1CCN(C(=O)CN2CCN(Cc3cccc(Cl)c3)C2=O)CC1	none
O=C(Cc1ccccc1)Nc1c(C(=O)Nc2cccc(F)c2)oc2ccccc12	none
CCOC(=O)C1CCCN(C(=O)CSCc2nc(-c3ccc(CC)cc3)oc2C)C1 (stereo not drawn)	none
Cc1ccccc1N=Cc1cc([N+](=O)[O-])ccc1O	none
O=C(C1CC1)N1CCc2cc(Br)cc(S(=O)(=O)NCc3ccc4c(c3)OCO4)c21	ST2 inh 32%
Nc1nc(-c2ccccc2)c(Br)c(=O)[nH]1	none
C=CCNC(=O)/C(=C/c1ccc2c(c1)OCO2)NC(=O)c1ccco1	none
Cc1cc(C(=O)NCc2ccc(F)cc2)ccc1[N+](=O)[O-]	ST2 inh 52.0%
CCOC(=O)C1(Cc2cccc(OC)c2)CCCN(C(=O)Cn2ncc3ccccc32)C1 (stereo not drawn)	none
COc1ccc(NC(=O)c2coc(=O)c3ccccc23)c(OC)c1	none
CC(=O)Nc1ccc(N=Cc2ccccc2O)cc1	none
CC(=O)c1ccc(N=Cc2c(C)[nH]n(-c3ccccc3)c2=O)cc1	none
N#Cc1c(N)n(-c2ccc(C(=O)O)cc2)c2nc3ccccc3nc12	ST2 inh 36.0%
COc1ccc(/C=c2/sc3nc(-c4ccc(Cl)cc4)nn3c2=O)c(OC)c1	none
O[C@@H]1C[C@@H](c2nc(-c3ccc(F)cc3)no2)N(Cc2ccc(OC(F)(F)F)cc2)C1	ST2 inh 53%
Cc1ccccc1OCC(=O)n1nnc2ccccc21	none
Cc1ccc(C(=O)Nc2cccc(OCc3cc(=O)n4cc(Cl)ccc4n3)c2)cc1	none
CC(=O)c1ccc(NC2=C(N3CCCCC3)C(=O)c3ccccc3C2=O)cc1	ST2 inh 59.0%
CCC(SC1=Nc2ccccc2C2=NC(c3ccccc3)C(=O)N12)C(=O)NCc1ccco1 (stereo not drawn)	none
O=C(CN1Cc2ccccc2OC(c2ccsc2)C1)NCc1cccc(-n2cccn2)c1 (stereo not drawn)	none
O=C(O)c1ccccc1N1C(=O)C2C3CC(C(Br)C3Br)C2C1=O (stereo not drawn)	none
Cc1cccc(C)c1N=C1C(=O)Nc2ccc(Br)cc21	none
CC(=O)Nc1ccc(S(=O)(=O)Nc2cccnc2)cc1	none
COc1ccc(C2=C/C(=C/c3cccc(OC)c3OC)C(=O)O2)c(OC)c1	ST2 inh 34%
O=C(O)c1ccc2c(c1)C1C=CCC1C(c1ccc(Br)cc1)N2 (stereo not drawn)	none
COCCC(=O)N1C[C@H]2OC(=O)N(Cc3ccc(OC)c(OC)c3)[C@H]2C1	none
CN1[C@@H](CCC(=O)N2CCN(c3ccccn3)CC2)CNC(=O)[C@@H]2[C@H]1CCN2Cc1cccs1	none
O=C(Nc1cccc(F)c1)C1CCN(S(=O)(=O)c2cccnc2)CC1	none
COc1ccc(-n2nc(C(=O)NC3CC3)c3c4ccccc4n(C)c3c2=O)cc1Cl	none
CC1CCc2c(sc(NC(=O)CSc3nnc4ccccn34)c2C#N)C1 (stereo not drawn)	none
Cc1ccc(-c2nnc(-c3nc(NCc4ccc(C)o4)c4ccccc4n3)o2)cc1	none
CN1CCN(C(=O)c2cccc([N+](=O)[O-])c2)CC1	none
O=C(O)c1ccc(NC2=CC(=NS(=O)(=O)c3ccc(Cl)cc3)c3ccccc3C2=O)cc1	ST2 inh 48%
Nc1ccc2oc(-c3cccc(I)c3)nc2c1	none
O=C1CC(c2ccc(F)cc2)Sc2nc(-c3ccccc3)nn21 (stereo not drawn)	none
CCOC(=O)C1(Cc2ccccc2)CCNCC1	none
CCCOc1ccc(/C=C2\N=C(c3cccc([N+](=O)[O-])c3)OC2=O)cc1OC	none
CC(C)NC(=O)c1ccnc(N2CCN(Cc3ccn(C(C)C)c3)CC2)c1	none
O=S(=O)(c1ccccc1)c1nc(-c2ccc(F)cc2)oc1N1CCCCC1	none
COc1ccc(Nc2nc(-c3cccc([N+](=O)[O-])c3)cs2)cc1	ST2 inh 38%
CCCOC(=O)C1=C(C)NC2=C(C(=O)CC(C)(C)C2)C1c1ccc(OC)c(OC)c1OC (stereo not drawn)	none
CSc1ccc(-c2nc(Cn3cnc(C4CC4)n3)c(C)o2)cc1	none
Cc1ccc(O)c(C2Nc3ccccc3NC3=C2C(=O)CC(C)(C)C3)c1 (stereo not drawn)	none
CCCOc1ccc(C(O)=C2C(=O)C(=O)N(CCCn3ccnc3)C2c2ccccc2OC)cc1 (stereo not drawn)	none
COc1ccccc1OC1CCN(C(=O)CCC2CCCCN2C)CC1 (stereo not drawn)	none
COc1cc([N+](=O)[O-])ccc1NC(=O)COc1ccc(Br)cc1C	none
O=C1Nc2cc(Cl)c(Cl)cc2N(O)N1c1ccc([N+](=O)[O-])cc1	none
CSc1nc2c(sc3ccccc32)c(=O)n1Cc1ccco1	none
Cc1ccc(SC2CCN(C(=O)c3cn(CCc4ccccc4)nn3)CC2)cc1	none
CC1CCCC(NC(=O)c2cc3cc4ccc(Cl)cc4nc3o2)C1C (stereo not drawn)	ST2 inh 30%
O=c1oc(-c2ccccc2)nc2ccc(Cl)cc12	none
COc1ccc(Cl)cc1NC(=O)c1cc2c(=O)n3ccccc3nc2s1	ST2 inh 37%
CCN1CCN(Cc2c(C)[nH]c3c(C)cc(C)cc3c2=O)CC1	none
CCCCNC(=O)CN1C(=O)/C(=C\c2ccc(Cl)cc2)Sc2ccccc21	none
Cc1ccc2c(c1)N(CC(=O)NCc1ccccn1)C(=O)CO2	none
Cc1nc2ccccc2c(=O)n1CCCO	none
O=C(Nc1ccccc1F)c1cc2c(=O)n3ccccc3nc2s1	none
O=[N+]([O-])c1cc(C=Nc2c(-c3ccco3)nc3ccccn23)c(Cl)cc1Cl	ST2 inh 44.0%
OCCn1c(-c2ccc(Cl)cc2)csc1=Nc1ccccc1	ST2 inh 61.0%
Cc1ccc(C2(O)CCN(S(=O)(=O)c3sccc3C)CC2)nc1	none
CCc1ccc(NS(=O)(=O)c2ccc(OC)cc2)cc1	none
O=C(O)c1cccc2c1NC(c1ccccc1Br)C1CC=CC21 (stereo not drawn)	none
CC(C)n1c(-c2ccccc2)csc1=Nc1ccccc1	ST2 inh 70%
CC(C)C1CN(C(=O)c2cc3sccc3[nH]2)CCC(=O)N1CC1CC1 (stereo not drawn)	none
COc1ccc(Cc2noc(-c3ccccc3Br)n2)cc1OC	none
Cc1ccc(CNC(=O)c2cc(-c3ccc(Cl)s3)nc3ccccc23)o1	none
O=[N+]([O-])c1ccccc1C=Nc1ccc2nc(-c3ccccc3)[nH]c2c1	none
CCc1ccccc1NC(=O)c1c(OC)cccc1OC	none
C=CCNc1ccccc1C(=O)NCc1ccc2c(c1)n(C)c(=O)n2C	none
Cc1ccc(S(=O)(=O)N=C2C=C(Nc3cccc(C(=O)O)c3)C(=O)c3ccccc32)cc1	ST2 inh 53.0%
CCOc1cc(C)nn1-c1ccccc1	none
COc1cccc(OC2CN(C(C)C(=O)Nc3nccs3)C2)c1 (stereo not drawn)	none
